Assay in all cases: DAPPL (digital affinity profiling via proximity ligation, sequencing); 10 mM Tris-HCl pH 7.5, 50 mM NaCl, 1 mM DTT, 4% glycerol, room temperature, 30 min; GST-TFs on glutathione beads, 16-mer random dsDNA library, 0.1% formaldehyde crosslink after washing; high values mean tight binding
Conditions in all cases: protein: recombinant; tags: N-terminal GST; dsDNA, one strand shown

In one assay the target is T1, FLI1 (Homo sapiens, UniProt Q01543 1-452).
T1 sequence: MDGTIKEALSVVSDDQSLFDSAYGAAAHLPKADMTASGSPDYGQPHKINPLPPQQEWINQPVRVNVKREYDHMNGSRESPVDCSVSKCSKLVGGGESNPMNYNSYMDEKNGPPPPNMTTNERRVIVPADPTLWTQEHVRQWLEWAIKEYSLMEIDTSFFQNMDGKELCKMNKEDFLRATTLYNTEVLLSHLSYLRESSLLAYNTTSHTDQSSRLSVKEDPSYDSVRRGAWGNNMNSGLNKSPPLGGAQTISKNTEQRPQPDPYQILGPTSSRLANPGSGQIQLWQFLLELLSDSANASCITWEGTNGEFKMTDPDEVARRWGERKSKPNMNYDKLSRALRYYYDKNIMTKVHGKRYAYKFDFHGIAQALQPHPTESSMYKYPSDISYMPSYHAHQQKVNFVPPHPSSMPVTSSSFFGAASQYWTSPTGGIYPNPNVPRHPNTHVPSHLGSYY
Put shortly: (§1)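 Sequencing on an Illumina NextSeq500 followed washing, crosslinking with 0.1% formaldehyde, proximity ligation (BsaI/T4 ligase, 1 h, 37 °C) and PCR amplification of pools that had been incubated for 30 min at room temperature with 200 nmole of a random double-stranded 16-mer DNA library in Tris/NaCl/DTT/glycerol buffer. Each pool held DNA-barcoded human transcription factors, expressed in yeast as GST fusions and captured on glutathione beads, plus a tag-only sample. Binding signal is a hexamer's read frequency for a factor divided by its frequency in the tag-only sample.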

Another assay concerns the target T2, ELK1 (Homo sapiens, UniProt P19419 1-428).
T2 sequence: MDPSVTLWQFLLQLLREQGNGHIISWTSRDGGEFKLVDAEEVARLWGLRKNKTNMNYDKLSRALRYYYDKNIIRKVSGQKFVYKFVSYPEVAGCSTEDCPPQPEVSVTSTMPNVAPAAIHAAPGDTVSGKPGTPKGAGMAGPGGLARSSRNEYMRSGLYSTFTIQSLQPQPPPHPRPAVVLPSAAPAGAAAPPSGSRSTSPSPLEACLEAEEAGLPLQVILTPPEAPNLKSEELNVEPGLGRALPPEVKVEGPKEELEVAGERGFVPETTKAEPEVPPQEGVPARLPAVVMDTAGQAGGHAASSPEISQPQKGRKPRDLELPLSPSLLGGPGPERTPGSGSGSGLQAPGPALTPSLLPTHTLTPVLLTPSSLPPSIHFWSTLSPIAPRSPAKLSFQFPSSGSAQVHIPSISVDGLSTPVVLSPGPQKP
Put shortly:
as §1

The target in another assay is T3, GABPA (Homo sapiens, UniProt Q06546 1-454).
T3 sequence: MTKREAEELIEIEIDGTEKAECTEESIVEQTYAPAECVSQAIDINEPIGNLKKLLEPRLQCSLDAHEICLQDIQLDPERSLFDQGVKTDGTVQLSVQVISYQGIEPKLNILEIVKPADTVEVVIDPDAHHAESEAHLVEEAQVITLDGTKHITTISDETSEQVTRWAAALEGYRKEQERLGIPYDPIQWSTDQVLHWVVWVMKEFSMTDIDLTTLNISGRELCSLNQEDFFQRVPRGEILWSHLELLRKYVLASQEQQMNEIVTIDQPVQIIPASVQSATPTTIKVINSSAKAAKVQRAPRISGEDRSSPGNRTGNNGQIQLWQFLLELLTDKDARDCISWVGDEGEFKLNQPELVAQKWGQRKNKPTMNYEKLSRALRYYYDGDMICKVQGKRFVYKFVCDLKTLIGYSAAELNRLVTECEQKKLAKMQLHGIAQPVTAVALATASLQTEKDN
Put shortly: as §1

The next assay deals with T4, ERG (Homo sapiens, UniProt P11308 1-479).
T4 sequence: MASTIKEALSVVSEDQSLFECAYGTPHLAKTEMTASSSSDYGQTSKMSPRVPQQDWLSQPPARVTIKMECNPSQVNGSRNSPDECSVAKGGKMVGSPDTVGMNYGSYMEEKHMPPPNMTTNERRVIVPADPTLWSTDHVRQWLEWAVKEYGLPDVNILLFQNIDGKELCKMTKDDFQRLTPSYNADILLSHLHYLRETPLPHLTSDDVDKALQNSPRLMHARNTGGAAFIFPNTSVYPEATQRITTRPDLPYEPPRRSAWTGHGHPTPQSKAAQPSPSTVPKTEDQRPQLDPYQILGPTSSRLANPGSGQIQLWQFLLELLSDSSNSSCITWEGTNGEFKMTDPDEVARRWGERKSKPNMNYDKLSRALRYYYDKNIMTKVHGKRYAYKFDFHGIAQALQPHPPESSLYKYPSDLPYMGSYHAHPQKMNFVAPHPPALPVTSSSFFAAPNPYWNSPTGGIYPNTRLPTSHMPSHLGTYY
Summed up: as §1

For a further assay, the target named is ELF1 (Homo sapiens, UniProt P32519 1-619). Summed up: as §1
ELF1, sequence (P32519 whole entry): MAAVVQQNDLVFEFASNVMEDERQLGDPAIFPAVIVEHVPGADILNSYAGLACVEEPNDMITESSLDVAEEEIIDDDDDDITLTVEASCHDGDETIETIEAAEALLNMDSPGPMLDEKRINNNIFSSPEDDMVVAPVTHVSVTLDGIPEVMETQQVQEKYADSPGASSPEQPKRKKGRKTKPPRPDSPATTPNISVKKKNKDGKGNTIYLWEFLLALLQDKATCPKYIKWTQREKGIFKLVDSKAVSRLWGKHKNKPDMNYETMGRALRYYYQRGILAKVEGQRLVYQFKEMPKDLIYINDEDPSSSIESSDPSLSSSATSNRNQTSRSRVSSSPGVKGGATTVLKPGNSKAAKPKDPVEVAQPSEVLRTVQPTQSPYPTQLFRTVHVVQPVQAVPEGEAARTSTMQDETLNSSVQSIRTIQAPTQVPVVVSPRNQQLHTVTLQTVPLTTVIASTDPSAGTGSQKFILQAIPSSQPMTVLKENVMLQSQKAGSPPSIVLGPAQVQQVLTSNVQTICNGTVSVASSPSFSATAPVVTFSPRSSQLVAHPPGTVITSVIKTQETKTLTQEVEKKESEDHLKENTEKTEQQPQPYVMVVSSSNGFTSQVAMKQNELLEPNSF
Another assay deals with T5, EHF (Homo sapiens, UniProt Q9NZC4 1-300).
T5 sequence: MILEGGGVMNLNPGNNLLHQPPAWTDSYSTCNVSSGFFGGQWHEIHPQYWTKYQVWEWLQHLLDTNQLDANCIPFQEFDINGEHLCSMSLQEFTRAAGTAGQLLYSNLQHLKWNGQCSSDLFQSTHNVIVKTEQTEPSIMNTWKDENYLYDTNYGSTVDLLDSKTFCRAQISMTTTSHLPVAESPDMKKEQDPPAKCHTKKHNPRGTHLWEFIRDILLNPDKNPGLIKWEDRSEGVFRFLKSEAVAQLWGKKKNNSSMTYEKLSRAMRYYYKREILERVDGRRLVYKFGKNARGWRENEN
Put shortly: as §1

Another assay has as its target SPI1 (Homo sapiens, UniProt P17947 1-270). Put shortly:
as §1

The next assay has as its target SPIB (Homo sapiens, UniProt Q01892 1-262). Put shortly:
as §1

The target in another assay is T6, ELK3 (Homo sapiens, UniProt P41970 1-407).
T6 sequence: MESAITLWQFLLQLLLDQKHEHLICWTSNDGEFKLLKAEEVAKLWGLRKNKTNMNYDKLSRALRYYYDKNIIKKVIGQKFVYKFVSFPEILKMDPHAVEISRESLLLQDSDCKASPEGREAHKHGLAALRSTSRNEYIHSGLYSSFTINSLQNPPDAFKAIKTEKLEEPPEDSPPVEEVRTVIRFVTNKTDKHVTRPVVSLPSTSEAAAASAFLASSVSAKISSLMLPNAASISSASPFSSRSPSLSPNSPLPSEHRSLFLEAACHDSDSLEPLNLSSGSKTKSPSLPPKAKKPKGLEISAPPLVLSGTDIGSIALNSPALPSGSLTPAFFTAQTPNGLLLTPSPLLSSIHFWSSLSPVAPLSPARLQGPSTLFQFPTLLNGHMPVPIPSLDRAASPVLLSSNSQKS
Put shortly:
as §1

The next assay concerns the target T7, FEV (Homo sapiens, UniProt Q99581 1-238).
T7 sequence: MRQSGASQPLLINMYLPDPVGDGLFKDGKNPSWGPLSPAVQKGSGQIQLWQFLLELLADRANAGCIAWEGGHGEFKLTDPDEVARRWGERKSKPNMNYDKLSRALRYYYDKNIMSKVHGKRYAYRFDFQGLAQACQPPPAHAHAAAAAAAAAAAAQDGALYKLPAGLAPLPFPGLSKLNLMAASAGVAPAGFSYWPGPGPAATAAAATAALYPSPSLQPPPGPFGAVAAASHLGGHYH
Put shortly: as §1

The target in a further assay is ETV5 (Homo sapiens, UniProt P41161 1-510). Summed up:
as §1

Another assay has as its target T8, SPIC (Homo sapiens, UniProt Q8N5J4 1-248).
T8 sequence: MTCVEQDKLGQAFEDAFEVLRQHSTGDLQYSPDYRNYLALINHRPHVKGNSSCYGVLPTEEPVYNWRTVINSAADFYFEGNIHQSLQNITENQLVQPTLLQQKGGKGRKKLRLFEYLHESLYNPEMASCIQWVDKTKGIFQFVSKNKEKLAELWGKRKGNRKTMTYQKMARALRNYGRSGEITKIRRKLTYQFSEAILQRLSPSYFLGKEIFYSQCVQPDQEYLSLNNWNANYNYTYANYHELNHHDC
Summed up:
as §1

For the next assay, the target named is ELF4 (Homo sapiens, UniProt Q99607 1-663). Put shortly: as §1
ELF4, sequence (Q99607 whole entry): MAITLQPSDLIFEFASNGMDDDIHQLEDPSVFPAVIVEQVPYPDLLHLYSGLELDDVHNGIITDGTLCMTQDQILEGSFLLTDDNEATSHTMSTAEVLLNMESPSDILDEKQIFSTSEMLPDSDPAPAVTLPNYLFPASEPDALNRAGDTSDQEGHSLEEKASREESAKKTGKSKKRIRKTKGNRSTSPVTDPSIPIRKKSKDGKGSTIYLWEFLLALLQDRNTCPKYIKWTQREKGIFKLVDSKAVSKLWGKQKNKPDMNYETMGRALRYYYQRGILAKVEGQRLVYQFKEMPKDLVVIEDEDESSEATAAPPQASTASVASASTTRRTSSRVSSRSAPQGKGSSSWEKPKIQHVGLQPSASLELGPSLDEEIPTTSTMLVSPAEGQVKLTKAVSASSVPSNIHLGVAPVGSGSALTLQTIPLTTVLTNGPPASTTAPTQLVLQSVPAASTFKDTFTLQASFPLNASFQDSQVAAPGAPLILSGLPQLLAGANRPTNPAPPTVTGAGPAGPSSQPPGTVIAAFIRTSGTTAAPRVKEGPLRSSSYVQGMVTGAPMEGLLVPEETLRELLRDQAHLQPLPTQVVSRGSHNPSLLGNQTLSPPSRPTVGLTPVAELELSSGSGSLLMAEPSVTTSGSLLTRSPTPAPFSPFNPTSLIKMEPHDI
For a further assay, the target named is ETV1 (Homo sapiens, UniProt P50549 1-477). Summed up: as §1
ETV1, sequence (P50549 whole entry): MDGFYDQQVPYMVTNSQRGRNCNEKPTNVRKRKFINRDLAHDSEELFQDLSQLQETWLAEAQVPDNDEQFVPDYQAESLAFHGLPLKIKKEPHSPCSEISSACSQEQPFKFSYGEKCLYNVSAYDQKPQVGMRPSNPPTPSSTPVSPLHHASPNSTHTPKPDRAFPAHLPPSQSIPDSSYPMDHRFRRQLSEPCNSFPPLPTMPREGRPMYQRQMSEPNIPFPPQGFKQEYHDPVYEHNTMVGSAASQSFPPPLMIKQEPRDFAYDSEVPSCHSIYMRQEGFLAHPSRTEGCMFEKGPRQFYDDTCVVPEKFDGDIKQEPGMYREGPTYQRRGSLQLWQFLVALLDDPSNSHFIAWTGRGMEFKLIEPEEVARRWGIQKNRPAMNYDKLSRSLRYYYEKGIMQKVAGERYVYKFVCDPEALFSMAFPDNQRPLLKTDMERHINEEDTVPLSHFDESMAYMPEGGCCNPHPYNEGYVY
Another assay deals with T9, ETV3L (Homo sapiens, UniProt Q6ZN32 1-361).
T9 sequence: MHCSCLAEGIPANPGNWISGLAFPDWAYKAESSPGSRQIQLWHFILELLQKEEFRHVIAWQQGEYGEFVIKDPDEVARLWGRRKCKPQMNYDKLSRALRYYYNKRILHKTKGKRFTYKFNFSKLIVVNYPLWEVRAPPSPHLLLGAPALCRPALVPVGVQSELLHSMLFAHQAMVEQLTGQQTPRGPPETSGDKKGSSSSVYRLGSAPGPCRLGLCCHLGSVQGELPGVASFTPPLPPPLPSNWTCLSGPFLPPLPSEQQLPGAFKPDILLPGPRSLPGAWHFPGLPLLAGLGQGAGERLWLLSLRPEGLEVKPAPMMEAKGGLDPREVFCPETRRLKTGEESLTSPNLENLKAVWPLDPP
Summed up:
as §1

In a further assay the target is T10, ETS2 (Homo sapiens, UniProt P15036 1-469).
T10 sequence: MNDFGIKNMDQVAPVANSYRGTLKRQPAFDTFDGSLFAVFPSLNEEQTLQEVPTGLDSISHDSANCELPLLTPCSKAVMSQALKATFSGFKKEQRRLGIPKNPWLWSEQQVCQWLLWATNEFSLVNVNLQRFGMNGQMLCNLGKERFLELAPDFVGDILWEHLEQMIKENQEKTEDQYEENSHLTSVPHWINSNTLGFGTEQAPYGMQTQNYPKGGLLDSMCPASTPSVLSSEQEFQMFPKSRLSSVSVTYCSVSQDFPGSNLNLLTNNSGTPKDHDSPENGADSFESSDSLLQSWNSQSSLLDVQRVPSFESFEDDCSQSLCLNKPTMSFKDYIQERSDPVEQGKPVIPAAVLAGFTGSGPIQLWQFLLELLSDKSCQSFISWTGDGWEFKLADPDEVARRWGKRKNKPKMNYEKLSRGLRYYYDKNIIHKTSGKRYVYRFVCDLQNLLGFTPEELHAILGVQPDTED
Summed up: as §1

The next assay deals with T11, ELF5 (Homo sapiens, UniProt Q9UKW6-2 1-255).
T11 sequence: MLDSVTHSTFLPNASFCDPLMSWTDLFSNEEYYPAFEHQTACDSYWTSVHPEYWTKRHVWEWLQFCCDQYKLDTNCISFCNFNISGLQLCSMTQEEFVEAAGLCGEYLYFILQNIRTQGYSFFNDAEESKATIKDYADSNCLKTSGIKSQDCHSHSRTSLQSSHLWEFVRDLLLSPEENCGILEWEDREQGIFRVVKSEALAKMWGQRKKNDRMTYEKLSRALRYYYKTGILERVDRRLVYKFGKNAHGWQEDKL
Summed up:
as §1

The next assay addresses T12, ETV3 (Homo sapiens, UniProt P41162-2 1-143).
T12 sequence: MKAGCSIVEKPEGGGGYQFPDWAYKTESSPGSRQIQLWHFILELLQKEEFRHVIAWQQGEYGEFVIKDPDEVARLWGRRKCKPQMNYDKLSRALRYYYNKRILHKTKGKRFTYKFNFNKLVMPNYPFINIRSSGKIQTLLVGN
Summed up: as §1

For a further assay, the target named is ETV6 (Homo sapiens, UniProt P41212 1-452). Put shortly:
as §1

SPIB, sequence (Q01892 whole entry): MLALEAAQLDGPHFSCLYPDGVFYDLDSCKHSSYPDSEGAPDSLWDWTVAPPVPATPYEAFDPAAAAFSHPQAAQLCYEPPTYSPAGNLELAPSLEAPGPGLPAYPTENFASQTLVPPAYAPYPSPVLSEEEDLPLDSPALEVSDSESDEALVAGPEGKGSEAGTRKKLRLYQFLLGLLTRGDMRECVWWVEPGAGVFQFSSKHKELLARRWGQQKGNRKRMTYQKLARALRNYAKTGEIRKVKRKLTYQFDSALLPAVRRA
ETV6, sequence (P41212 whole entry): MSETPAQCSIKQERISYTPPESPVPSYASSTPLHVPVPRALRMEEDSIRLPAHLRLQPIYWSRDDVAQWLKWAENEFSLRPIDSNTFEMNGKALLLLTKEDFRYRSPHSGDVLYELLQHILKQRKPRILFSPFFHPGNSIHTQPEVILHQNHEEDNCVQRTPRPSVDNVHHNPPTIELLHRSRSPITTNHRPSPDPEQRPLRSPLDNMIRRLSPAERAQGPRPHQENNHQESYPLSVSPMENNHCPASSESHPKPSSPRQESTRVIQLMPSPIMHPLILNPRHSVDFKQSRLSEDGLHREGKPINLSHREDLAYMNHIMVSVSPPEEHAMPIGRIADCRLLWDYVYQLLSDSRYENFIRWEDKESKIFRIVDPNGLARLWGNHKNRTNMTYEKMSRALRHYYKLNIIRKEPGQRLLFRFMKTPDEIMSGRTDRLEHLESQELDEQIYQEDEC
ETV5, sequence (P41161 whole entry): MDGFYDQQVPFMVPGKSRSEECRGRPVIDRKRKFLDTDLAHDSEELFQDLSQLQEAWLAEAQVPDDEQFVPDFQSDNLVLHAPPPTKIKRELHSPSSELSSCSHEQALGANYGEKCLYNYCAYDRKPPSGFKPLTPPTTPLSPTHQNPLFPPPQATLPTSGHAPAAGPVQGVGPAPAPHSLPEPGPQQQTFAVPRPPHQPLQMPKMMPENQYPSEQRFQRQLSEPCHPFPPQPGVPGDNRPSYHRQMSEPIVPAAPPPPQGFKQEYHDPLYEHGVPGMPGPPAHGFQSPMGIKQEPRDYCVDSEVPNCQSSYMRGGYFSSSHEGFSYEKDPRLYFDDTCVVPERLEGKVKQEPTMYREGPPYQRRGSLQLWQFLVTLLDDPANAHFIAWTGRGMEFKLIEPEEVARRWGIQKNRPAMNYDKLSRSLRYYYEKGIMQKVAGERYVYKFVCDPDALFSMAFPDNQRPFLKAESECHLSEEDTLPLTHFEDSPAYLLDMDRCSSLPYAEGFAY

For the sequence GCTGCC, the binding signal in the assay with FLI1 is 1.13 fold enrichment (6-mer frequency, TF over GST control); with ELK1 it was 1.08 fold enrichment (6-mer frequency, TF over GST control); with GABPA, 1.18 fold enrichment (6-mer frequency, TF over GST control); with ERG, 1.02 fold enrichment (6-mer frequency, TF over GST control); with ELF1, 1.03 fold enrichment (6-mer frequency, TF over GST control); with EHF, 1.24 fold enrichment (6-mer frequency, TF over GST control). In addition, the binding signal with SPI1 is 1.06 fold enrichment (6-mer frequency, TF over GST control); in the assay with SPIB, 1.03 fold enrichment (6-mer frequency, TF over GST control); with ELK3, 1.05 fold enrichment (6-mer frequency, TF over GST control); in the assay with FEV it was 1.14 fold enrichment (6-mer frequency, TF over GST control); with ETV5, 1.04 fold enrichment (6-mer frequency, TF over GST control); in the assay with SPIC it was 1.01 fold enrichment (6-mer frequency, TF over GST control). Further, the binding signal with ELF4 is 1.06 fold enrichment (6-mer frequency, TF over GST control); with ETV1 it was 1.19 fold enrichment (6-mer frequency, TF over GST control); with ETV3L, 1.03 fold enrichment (6-mer frequency, TF over GST control); with ETS2, 1.08 fold enrichment (6-mer frequency, TF over GST control); in the assay with ELF5, 1.09 fold enrichment (6-mer frequency, TF over GST control); with ETV3 it was 1.12 fold enrichment (6-mer frequency, TF over GST control). The binding signal in the assay with ETV6 is 1.13 fold enrichment (6-mer frequency, TF over GST control).
